# According to the antibiotic and cytotoxicity screens of Wong et al. (2023):
# Out of some 39,000 compounds screened, about 3,300 (8.5%) were called active. Many of the other results were omitted from the sample, so actives are more common in it than they were.
# Test system: HepG2
# Experiment: cytotoxicity call (relative viability < 0.9)
# Details: 10 µM
row,SMILES,cytotoxicity call
1,CC1=C2CCC3C4CCC(=O)C4(C)CCC3C2(C)CCC1=O (configuration not stated),inactive
2,CC1(C)NN1CCCN1NC1(C)C (configuration not stated),inactive
3,CC(C)Oc1ccccc1CCN,inactive
4,COc1cc2c(c(OC)c1OC)-c1ccc(OC)c(=O)cc1C(NC(C)=O)CC2 (configuration not stated),active
5,COC(=O)[C@@]1(Cc2ccccc2N=[N+]=[N-])N=C(c2ccc(OCCCO)cc2)O[C@H]1c1ccccc1N=[N+]=[N-],inactive
6,CC(=O)N[C@@H]1[C@H](O[C@@H]2O[C@H](C[C@@H](O)[C@H]3O[C@@H](n4ccc(=O)[nH]c4=O)[C@H](O)[C@@H]3O)[C@H](O)[C@H](O)[C@H]2NC(=O)/C=C/CCCCCCCCC(C)C)O[C@@H](CO)[C@H](O)[C@H]1O,active
7,CCC(C)C(=O)OC1CC2(C)C(c3ccoc3)OC(=O)CC23OC2(C)OC34C(OC(C)=O)C3(O)C(OC(=O)C5(C)OC5C)C5(C)CC3(O)C(C)(C5CC(=O)OC)C14O2 (configuration not stated),inactive
8,COc1ccc(C=O)cc1,inactive
9,O=C(CN1CCOCC1)c1ccc(O)cc1O,inactive
10,Cc1nccc2c1[nH]c1cc(O)ccc12 [listing 1 of 2 here],inactive
11,[O-][n+]1ccccc1[S][Zn][S]c1cccc[n+]1[O-],active
12,C[C@H](O)[C@@]12[C@H]3CC=C[C@@H]1N2CC3 (some centres not stated),inactive
13,C=C[C@H]1[C@H](O[C@@H]2O[C@H](CO)[C@@H](O)[C@H](O)[C@H]2O)OC=C2C(=O)OCC[C@H]21,inactive
14,Cc1o[nH]c(=O)c1C[C@@H](N)C(=O)O,inactive
15,Nc1nc(=O)c2ncn([C@H]3O[C@@H](COP(=O)(O)OP(O)(O)=S)[C@H](O)[C@@H]3O)c2[nH]1,inactive
16,CNC(=O)Oc1ccc2c(c1)C1(C)CCN(C)C1N2C.O=C(O)c1ccccc1O (configuration not stated),active
17,c1cnc2[nH]cc(CN3CCNCC3)c2c1,inactive
18,O=C1NC(=S)NC(=O)C1c1ccccc1,inactive
19,NC1(Cc2ccc(Cl)cc2)CC1,inactive
20,CC1(C)C(O)CC(=O)C2(C)C1CC(=O)C1(C)C2CCC2(C)C(c3ccoc3)OC(=O)C3OC321 (configuration not stated),inactive
21,CC1(C)CCC(C)(C)c2cc(-c3csc(CC#N)n3)ccc21,inactive
22,CN1[C@@H]2CC[C@H]1CNC(=O)C2,inactive
23,CN(C)C(=O)Oc1cccc([N+](C)(C)C)c1.[Br-],inactive
24,Cc1ccc2n[nH]c(CN)c2c1,inactive
25,O=C1NC(=O)C(=C[C@@H]2CC=CCC2)C(=O)N1,inactive
26,CN1[C@@H]2C[C@@H](O)C[C@H]1[C@@H]1O[C@@H]12,inactive

row,SMILES,cytotoxicity call
1,Cc1cnc[nH]1,inactive
2,O=C1[O][Pt]2([NH][C@@H]3CCCC[C@H]3[NH]2)[O]C1=O,inactive
3,COc1cc2c(cc1OC)C13CCN4CC5=CCOC6CC(=O)N2C1C6C5CC43 (configuration not stated),inactive
4,O=C1NCC2(CNC2)O1,inactive
5,CCCC12CNCC(C)(CNC1)C2=O,inactive
6,CC12CCC3C(CC=C4CC(O)CCC43C)C1CCC2=O (configuration not stated),inactive
7,Cc1nccc2c1[nH]c1ccccc12 [listing 1 of 2 here],active
8,O=[N+]([O-])c1cc([As](=O)(O)O)ccc1O,inactive
9,O=C(O)CCl,inactive
10,CNc1ccccc1C(=O)O,inactive
11,C1CC(NC2CCOCC2)CCO1,inactive
12,NCC[C@H]1COc2ccccc2O1,inactive
13,O=C(O)C(Cl)Cl.[NaH],inactive
14,O=C1CC[C@@H]2NCC[C@H]2N1,inactive
15,CCn1nc(-c2cccnc2)nc2c(=O)n(C)c(=O)nc1-2,active
16,O=C(NC(=O)c1c(F)cccc1F)Nc1cc(Cl)c(OC(F)(F)[C@@H](F)C(F)(F)F)cc1Cl,inactive
17,COc1ccc(OC(=O)N(C)C[C@@H]2OCc3ccccc3-c3c(n(C)c4ccccc34)C(=O)N([C@H](C)CO)C[C@H]2C)cc1,inactive
18,NCCc1c[nH]c2ccc(OCC(=O)O)cc12,inactive
19,CNCC(=O)c1ccc(O)c(O)c1.Cl,inactive
20,CC(C)Oc1ncccc1CN,inactive
21,OC[C@H]1O[C@@H](Oc2c[nH]c3ccc(Br)c(Cl)c23)[C@H](O)[C@@H](O)[C@H]1O,inactive
22,COc1ccc(Cc2nccc3cc(OC)c(OC)cc23)cc1OC.Cl,active
23,CCOC1OC2OC3(C)CCC4C(C)CCC(C1C)C24OO3 (configuration not stated),active
24,C[C@H](CO)N1C[C@H](C)[C@@H](CN(C)C(=O)Oc2ccccc2)OCc2ccccc2-c2c(n(C)c3ccccc23)C1=O,inactive
25,Nc1ccc(Cl)cc1Cl,inactive
26,C[C@@H](N)Cc1ccc2occc2c1,inactive

row,SMILES,cytotoxicity call
1,COCCCNC(=O)[C@]1(Cc2ccccc2N=[N+]=[N-])N=C(c2ccc(OCCCO)cc2)O[C@@H]1c1ccccc1N=[N+]=[N-],inactive
2,Cc1nccc2c1[nH]c1ccccc12 [listing 2 of 2 here],inactive
3,CC(C)(C)[C@]1(O)C[C@@H]2OC(=O)C[C@]23C(=O)O[C@@H]2OC(=O)[C@H](O)[C@]231,inactive
4,C[C@H]1C[C@@H](O)[C@]2(O)[C@@]13CC(=O)OC[C@@]2(C)[C@](C)(O)C(=O)C3,inactive
5,c1ccc(N2CCNCC2)nc1,inactive
6,C[C@@H]1CN([C@H](C)CO)C(=O)CCCn2cc(nn2)CO[C@@H]1CN(C)C(=O)Oc1ccc2ccccc2c1,inactive
7,N#CCCN1CCCC2(CCCC2)C1,inactive
8,Cc1cccc(Cc2cnc[nH]2)c1C,inactive
9,C[C@@]12C(=O)OC(=O)[C@]1(C)[C@H]1CC[C@@H]2O1,active
10,O=C(O)[C@H]1N[C@H]2CC[C@@H]1C2,inactive
11,C[C@H](N)[C@H](O)c1ccc(O)c(O)c1,inactive
12,C[C@H](CO)N1C[C@H](C)[C@@H](CN(C)C(=O)Oc2cccc3ccccc23)OCc2cnnn2CCCC1=O,inactive
13,COC(=O)[C@@]1(Cc2ccccc2CN=[N+]=[N-])N=C(c2ccc(OCCCO)cc2)O[C@H]1c1ccccc1CN=[N+]=[N-],inactive
14,O=C1[O][SbH]23[O]C(=O)[C@H]([O]2)[C@H]2[O][SbH]4([O]C(=O)[C@H]([O]4)[C@H]1[O]3)[O]C2=O,active
15,CCC(=O)CCCCC[C@@H]1NC(=O)[C@H]2CCCCN2C(=O)[C@H]([C@H](C)CC)NC(=O)[C@H](Cc2cn(OC)c3ccccc23)NC1=O,active
16,C[C@H]1CN([C@@H](C)CO)C(=O)c2c(c3ccccc3n2C)-c2ccccc2CO[C@H]1CN(C)C(=O)Oc1ccccc1,inactive
17,C=CCOC(=O)[C@@H]1[C@@H](C(=O)OC)N(C)[C@@H](c2ccccc2)[C@]12C(=O)Nc1ccc(I)cc12,inactive
18,C[C@@H]1[C@H](O)[C@@H](C)/C=C\C=C/CC\C=C/C=C\C=C/C=C\[C@H](O[C@@H]2O[C@H](C)[C@@H](O)[C@H](N)[C@@H]2O)C[C@@H]2O[C@](O)(C[C@@H](O)[C@H](O)CC[C@@H](O)C[C@@H](O)C[C@@H](O)CC(=O)O[C@H]1C)C[C@H](O)[C@H]2C(=O)O,inactive
19,C[C@@H]1CN([C@@H](C)CO)C(=O)CCCn2cc(nn2)CO[C@H]1CN(C)C(=O)Oc1cccc2ccccc12,inactive
20,CNc1ccc2oc(C[C@H]3O[C@@]4(CC[C@H]3C)O[C@H]([C@H](C)C(=O)c3ccc[nH]3)[C@H](C)C[C@H]4C)nc2c1C(=O)O,active
21,CC(=O)O.Cc1cc2c(C(C)C)c(O)c(O)c(C=O)c2c(O)c1-c1c(C)cc2c(C(C)C)c(O)c(O)c(C=O)c2c1O,inactive
22,CN1CCN(c2ccccc2CN)CC1,inactive
23,Cc1nccc2c1[nH]c1cc(O)ccc12 [listing 2 of 2 here],active
24,CC1OC(OC2CCC3(C=O)C4CCC5(C)C(C6=CC(=O)OC6)CCC5(O)C4CCC3(O)C2)C(O)C(O)C1O (configuration not stated),active
25,C[C@@H]1CCC(=O)O1,inactive
